Test results from PMC7819943, “Rice protein-binding microarrays: a tool to detect cis-acting elements near promoter regions in rice”.
Over roughly 68,000 sequences, “fluorescence intensity (a.u.)” has its median near 9,100; the highest 2% begin near 16,000. Only a selection was taken, and the highest values are over-represented in it overall.

Each sequence was assayed against OsWRKY34 (Oryza sativa, UniProt Q0JBA9 1-250) (assay: protein-binding microarray (RPBM); PBS, 2% BSA, 51.3 ng/ul salmon testes DNA, 50 uM zinc acetate, 200 nM TF, 25 C, 1 h; high values mean tight binding). Settings: protein: recombinant; tags: N-terminal polyhistidine and DsRed monomer fusion (pET32a); label: CyDye5-dUTP incorporated in the synthesized complementary strand; 3' TTTTT single-stranded linker to array surface; dsDNA, one strand shown.
How it was run: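 Binding signal is reported as fluorescence intensity per feature (arbitrary units) from an Axon 4000B scanner. Incubation used 200 nM of each Ni–NTA-purified, N-terminally polyhistidine- and DsRed-fused transcription factor from E. coli BL21-CodonPlus on a double-stranded custom Agilent array for 1 h at 25 °C, with 50 µM zinc acetate in the buffer, followed by washing.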

Chain of OsWRKY34 (Q0JBA9 entry or part of it): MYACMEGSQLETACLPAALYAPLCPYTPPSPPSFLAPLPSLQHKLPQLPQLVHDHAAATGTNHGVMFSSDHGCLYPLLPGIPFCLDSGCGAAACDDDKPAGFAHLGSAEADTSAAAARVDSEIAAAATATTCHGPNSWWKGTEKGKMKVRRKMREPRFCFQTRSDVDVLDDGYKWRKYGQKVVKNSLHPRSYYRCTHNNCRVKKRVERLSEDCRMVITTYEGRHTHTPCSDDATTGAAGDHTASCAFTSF

Row | Sequence | binding signal
1 | CGGGGAAGGAGAGGGGCGTTAGGGAGGAGGGGCGCACAGACGGAGTCACCTAGTGCAG | 16800 fluorescence intensity (a.u.)
2 | AGGGAGGGAGGGAGGAGGAAGGAGGACTGACATGTGGGCCCGGAGTCACCTAGTGCAG | 9250 fluorescence intensity (a.u.)
3 | TTTATACATATGTGTTTATCATACCTCACGTGTCGTATATCGGAGTCACCTAGTGCAG | 8040 fluorescence intensity (a.u.)
4 | ATTTCTTGAACAGTTAAATACTTATAAATCCTTCACTTTTCGGAGTCACCTAGTGCAG | 8050 fluorescence intensity (a.u.)
5 | TCACCGGGCGGTCACCGGAGGCGGAGGCGGAGGGAGGGGCCGGAGTCACCTAGTGCAG | 10200 fluorescence intensity (a.u.)
6 | CCTTCACCTCCTTGCAAGTTCCATTCTTTCATCTCGCTTCCGGAGTCACCTAGTGCAG | 16500 fluorescence intensity (a.u.)
7 | TGGCCGCGGCTGCTGCTGAGTGTGGTGGTGGTGGGAGGCACGGAGTCACCTAGTGCAG | 8880 fluorescence intensity (a.u.)
8 | TTCCACACAATGTGCTAAAAGTTTGACTTTTACACGTCCACGGAGTCACCTAGTGCAG | 14500 fluorescence intensity (a.u.)
9 | AGTCAACAGGGAGGGTAAAATAAGAAAGCAACAGCAAGAGCGGAGTCACCTAGTGCAG | 9730 fluorescence intensity (a.u.)
10 | ATGGTGGGTCTTTTGCTTCTATCTTCTTCTATGCATGAAACGGAGTCACCTAGTGCAG | 10400 fluorescence intensity (a.u.)
11 | AGTCAAATTTGTTTTTTTTCGTTGCAACTTGTATAATTTACGGAGTCACCTAGTGCAG | 9430 fluorescence intensity (a.u.)
12 | ATTAGGGATAACCGTCACTGTTTGTTGCTGTTTTTATGTTCGGAGTCACCTAGTGCAG | 9960 fluorescence intensity (a.u.)
13 | CGCCGCCATTTCCGCCTCTTCTTCTCTTAAACAAAAAGCCCGGAGTCACCTAGTGCAG | 10200 fluorescence intensity (a.u.)
14 | TCCCTAAATATTTGACGCCGTTGACTTTTTTAAACATGTTCGGAGTCACCTAGTGCAG | 26400 fluorescence intensity (a.u.)
15 | GCCATGTGACTAGACCGAGCTAGCTCGCTCGATCGATCTCCGGAGTCACCTAGTGCAG | 8510 fluorescence intensity (a.u.)
16 | GTTTCCATTTCTGTTATTTTTTATTTCAAATTTCATTCTTCGGAGTCACCTAGTGCAG | 11800 fluorescence intensity (a.u.)
17 | TTTATACTCCTTCTGTTTCATATTATTTTTTTCTACTAGTCGGAGTCACCTAGTGCAG | 8860 fluorescence intensity (a.u.)
18 | CGGGGCCCAACGAGGTGGCGCCGTGGCTGGTGGGGCGGGTCGGAGTCACCTAGTGCAG | 9270 fluorescence intensity (a.u.)
19 | GAAGGGTGGGAGGGGAAGGGGAGGACGAGCGGGCGGACGGCGGAGTCACCTAGTGCAG | 11500 fluorescence intensity (a.u.)
20 | CATCAGTACAGGCCCAACTTAAAAATTGCTCGGCCCATTTCGGAGTCACCTAGTGCAG | 8850 fluorescence intensity (a.u.)
21 | GCCGAGCCCCATCTTCTGCTGCGACCCCGTAGCGCTCAACCGGAGTCACCTAGTGCAG | 9240 fluorescence intensity (a.u.)

Row | Sequence | binding signal
22 | GGCCTCCTTCATCACGCCCTGGATCTCACTGACTAAAAACCGGAGTCACCTAGTGCAG | 8030 fluorescence intensity (a.u.)
23 | GATCTGACCGGATTTTGCGGTGGGGTTTTCTTTTTTGGGTCGGAGTCACCTAGTGCAG | 12200 fluorescence intensity (a.u.)
24 | AGTGCTGGAGGAGGGAGGCGGGGAGGGGAGCCATCAGCCACGGAGTCACCTAGTGCAG | 17300 fluorescence intensity (a.u.)
25 | TTGACTGGGTTTTTCTTTTTTTTTTCTGTTTTGTTGTTTGCGGAGTCACCTAGTGCAG | 10100 fluorescence intensity (a.u.)
26 | TGCACTGGGCTCCCATCTGAATGTCCTTATGCCAACCTCCCGGAGTCACCTAGTGCAG | 8520 fluorescence intensity (a.u.)
27 | GACACTAATGTGTGTGAAGGGGAGATTGTTGAATGGTTCCCGGAGTCACCTAGTGCAG | 65200 fluorescence intensity (a.u.)
28 | TCCGACATGCTGCCCTCGATCGAGCTCATCCATCGGCCCTCGGAGTCACCTAGTGCAG | 9550 fluorescence intensity (a.u.)
29 | GCCGTTGACTTTTTCTCACATATTTGACCATTCGTCTTATCGGAGTCACCTAGTGCAG | 45300 fluorescence intensity (a.u.)
30 | ACGCTGTTGATTTTTTTAAACATGTTTGACCGTTCGTCTTCGGAGTCACCTAGTGCAG | 13200 fluorescence intensity (a.u.)
31 | TTTTGGATTTTGTTTCATTTTTTTTACATGCATTGGATTACGGAGTCACCTAGTGCAG | 8120 fluorescence intensity (a.u.)
32 | TTATCAAAAGTACTTTTTAAGTATGACTTCTCCGTTTTTACGGAGTCACCTAGTGCAG | 8280 fluorescence intensity (a.u.)
33 | ATTATCCTGATCAAAATTCCCGCAATTCCTTAACACATGTCGGAGTCACCTAGTGCAG | 10200 fluorescence intensity (a.u.)
34 | CACCCTCGTTTCCACCCGCGCCCGCGCGCCGCGCGCCACTCGGAGTCACCTAGTGCAG | 10800 fluorescence intensity (a.u.)
35 | TATGAAGTTGATTTTGTGGATTTTTTCATCGTGATTTATTCGGAGTCACCTAGTGCAG | 8890 fluorescence intensity (a.u.)
36 | TGCTTTTGTATTTTTTTTGCTGTGTATATATCATAAACTTCGGAGTCACCTAGTGCAG | 8550 fluorescence intensity (a.u.)
37 | AGATTGGGTTTGGGTGGTGTGAGGATTGATTTGTTTTTTTCGGAGTCACCTAGTGCAG | 17800 fluorescence intensity (a.u.)
38 | CTCTATATAAGCCCCACAATGCCCACCACCAGCTTGTCACCGGAGTCACCTAGTGCAG | 8230 fluorescence intensity (a.u.)
39 | GTTTCTTACCCATCTACTATGGCCTATTTAACCCTGCGCCCGGAGTCACCTAGTGCAG | 11000 fluorescence intensity (a.u.)
40 | TCCCTAAATATTTGACGCCATTGACTTTTTTAAACATGTTCGGAGTCACCTAGTGCAG | 11200 fluorescence intensity (a.u.)
41 | GCCGTATTTGTTTTTTTGGGATTTGGGGTTTGGATACTTGCGGAGTCACCTAGTGCAG | 18700 fluorescence intensity (a.u.)
42 | GCACCGGCGCCACCGCCCGCGCCCGCACCACCGCCCACGCCGGAGTCACCTAGTGCAG | 8870 fluorescence intensity (a.u.)
